# Unmarked numbers belong to inactive results. Results filed as inconclusive are left out. Activity calls are given as the source filed them. Unless noted, calls follow the shape of the dose curve; as a rule, active = well fitted curve in either direction with a large enough effect (not every such curve was filed as active); inconclusive = small, poorly fitted or top-dose-only effect, or another doubt; inactive = flat fitted curve, though single readings scatter.
# What was measured:
# [1] = target: Lysosomal acid glucosylceramidase (Homo sapiens) (UniProt P04062); experiment: Glucocerebrosidase-p2 (AID 348; in the data active = potency below about 10 µM; also: potency is read from the fitted curve at half-maximal effect); details: purified GBA, blue fluorogenic substrate, 40 min
# Outline: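 Compounds titrated from 0.6 nM upwards against 0.2 nM enzyme in pH 5.9 citric acid/KH2PO4, taurocholate, tween-20; blue fluorogenic substrate 80 uM, 40 min room temperature, stopped and read Ex 365/Em 440 for AC50.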
# [2] = AP1 Signaling Pathway (AID 357); details: ME-180 AP-1-bla reporter, EGF-induced, beta-lactamase ratio, 5 h; at 7.69 µM (top of the series) unless noted;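 also: ME-180 reporter cells stimulated with EGF at its EC50 level; % is scaled to controls: 0 for no effect and ±100 for the full control effect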
# Outline: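 Read-out was the 460nm/530nm emission ratio (excitation 405nm) after CCF4 loading for 2.5 hours at room temperature. Cells carried an AP-1-driven beta-lactamase reporter, were stimulated with EC50 EGF plus compound for 5 hours, and AC50 values came from titrations.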
# [3] = target: Cytochrome P450 1A2 (Homo sapiens) (UniProt P05177); experiment: p450-cyp1a2 (AID 410; calls by dose curve; also: potency is read from the fitted curve at half-maximal effect;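 as to activity change, negative = inhibition: -100% = full effect of reference inhibitor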); details: recombinant CYP1A2, luciferin-ME demethylation, luminescence; series mostly up to 11.4 µM
# Outline: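 Luminescent readout of luciferin formed from Luciferin-ME by human CYP1A2; data normalized against complete inhibition by 57 uM furafylline. Enzyme 20nM, substrate 100uM at Km, 100mM KPO4 buffer, 60 min reaction at room temperature.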
# [4] = NFAT Signaling Pathway (AID 444); details: Jurkat NFAT-bla M1, carbachol, beta-lactamase ratio, 5 h; at 7.69 µM (top of the series) unless noted;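 also: carbachol stimulus at about its EC50 of 1 µM final; % is scaled to controls: 0 for no effect and ±100 for the full control effect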
# Outline: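 Jurkat cells carrying an NFAT-driven β-lactamase reporter and co-transfected muscarinic M1 receptor were treated with compound plus carbachol (1 uM final, an EC50 level) for 5 h at 37 °C. CCF4 loading followed for 1 h at RT; 460/530 nm ratio gave %activity.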
# [5] = Stat Signaling Pathway (AID 446); details: ME-180 (cervical carcinoma) SIE beta-lactamase reporter, IL-6 stimulated, 5 h; at 7.69 µM (top of the series) unless noted;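 also: ME-180 cervical cancer cells given 40 pM IL-6 alongside compound; SIE-controlled beta-lactamase reporter measured as 460/530 nm FRET emission ratio; % is scaled to controls: 0 for no effect and ±100 for the full control effect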
# Outline: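 IL-6/STAT signaling read in ME-180 cells via an SIE beta-lactamase reporter. Stimulus was 40 pM IL-6 (its AC50) for 5 hrs, so both activation and inhibition register.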
# [6] = target: Glucocorticoid receptor (Homo sapiens) (UniProt P04150); experiment: GR-GFP Redistribution (AID 450;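 active = compounds whose dose series gives a full or clear partial fitted curve of increased nuclear translocation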; also: potency is read from the fitted curve at half-maximal effect); details: U2OS GR-GFP nuclear translocation, laser cytometry, 2 h
# [7] = target: Glucocorticoid receptor (Homo sapiens) (UniProt P04150); experiment: GR-EFC Redistribution (AID 451; calls by dose curve; also: potency is read from the fitted curve at half-maximal effect); details: CHO-K1 GR-EFC translocation, beta-gal luminescence, 2 h
# Outline: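 CHO-K1 cells stably expressing nuclear-localized β-gal enzyme acceptor and GR fused C-terminally to the enzyme donor fragment; ligand-driven nuclear translocation restores β-gal by complementation. Compounds titrated up to 46 uM final, 2 h at 37 °C; luminescence read.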
# [8] = target: Mitogen-activated protein kinase 10 (Mus musculus) (UniProt Q61831); experiment: JNK3 AlphaScreen Assay (AID 530); details: JNK3 lysate, c-Jun phosphorylation; series mostly up to 11.4 µM;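 also: kinase came from lysate of stimulated human HepG2 cells; signal reports phosphorylation of biotinylated GST-cJun 1-79 at Ser73 with 10 µM ATP; % is scaled to controls: 0 for no effect and ±100 for the full control effect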
# Outline: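 Inhibitors reduce antibody binding to phosphorylated biotin-cJun, lowering AlphaScreen luminescence. Lysates from HepG2 cells pre-activated by IL-1beta plus TNF-alpha supplied JNK3; compounds were titrated.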
# [9] = target: 3',5'-cyclic-AMP phosphodiesterase 4B (Homo sapiens) (UniProt Q07343); experiment: qHTS Assay for Inhibitors of PDE-IV (AID 607; active = well fitted activation curve with a large enough effect in the main read-out, with a control signal flat, not every such curve was filed as active; also: % of control where 0% means no effect); details: HEK293 ACTOne CNG channel cells, membrane potential fluorescence; series mostly up to 22.9 µM
# Outline: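 Live HEK293 cells with a modified cyclic nucleotide-gated (CNG) channel report intracellular cAMP via membrane-potential dye fluorescence (ex 535/em 590 nm). Endogenous PDE-IV was targeted. Compounds were tested at up to 22.9 uM final; RO 20-1724 100 uM served as control.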
# Glucocorticoid receptor (Homo sapiens), sequence (P04150 whole entry, looked up, the tested form may be a part): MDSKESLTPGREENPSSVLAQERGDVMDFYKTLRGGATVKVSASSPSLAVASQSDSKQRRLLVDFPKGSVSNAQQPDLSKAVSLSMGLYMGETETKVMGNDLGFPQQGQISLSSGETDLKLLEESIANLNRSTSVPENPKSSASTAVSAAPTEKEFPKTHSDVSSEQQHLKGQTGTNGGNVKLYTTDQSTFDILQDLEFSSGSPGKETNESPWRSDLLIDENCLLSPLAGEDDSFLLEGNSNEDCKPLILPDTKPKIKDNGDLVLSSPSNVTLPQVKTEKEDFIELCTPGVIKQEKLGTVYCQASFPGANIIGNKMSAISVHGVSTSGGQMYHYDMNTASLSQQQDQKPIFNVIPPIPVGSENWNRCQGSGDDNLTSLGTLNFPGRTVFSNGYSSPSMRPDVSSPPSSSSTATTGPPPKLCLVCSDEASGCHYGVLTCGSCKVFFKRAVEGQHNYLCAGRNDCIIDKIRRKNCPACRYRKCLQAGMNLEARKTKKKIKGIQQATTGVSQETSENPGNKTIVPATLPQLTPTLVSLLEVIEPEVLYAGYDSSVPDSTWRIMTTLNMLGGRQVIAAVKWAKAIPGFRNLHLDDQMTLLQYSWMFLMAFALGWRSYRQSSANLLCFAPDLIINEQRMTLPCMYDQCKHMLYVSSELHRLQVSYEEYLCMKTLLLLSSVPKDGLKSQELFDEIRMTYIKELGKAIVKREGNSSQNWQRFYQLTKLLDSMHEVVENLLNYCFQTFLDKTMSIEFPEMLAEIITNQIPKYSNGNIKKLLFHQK
# 3',5'-cyclic-AMP phosphodiesterase 4B (Homo sapiens), sequence (Q07343 whole entry, looked up): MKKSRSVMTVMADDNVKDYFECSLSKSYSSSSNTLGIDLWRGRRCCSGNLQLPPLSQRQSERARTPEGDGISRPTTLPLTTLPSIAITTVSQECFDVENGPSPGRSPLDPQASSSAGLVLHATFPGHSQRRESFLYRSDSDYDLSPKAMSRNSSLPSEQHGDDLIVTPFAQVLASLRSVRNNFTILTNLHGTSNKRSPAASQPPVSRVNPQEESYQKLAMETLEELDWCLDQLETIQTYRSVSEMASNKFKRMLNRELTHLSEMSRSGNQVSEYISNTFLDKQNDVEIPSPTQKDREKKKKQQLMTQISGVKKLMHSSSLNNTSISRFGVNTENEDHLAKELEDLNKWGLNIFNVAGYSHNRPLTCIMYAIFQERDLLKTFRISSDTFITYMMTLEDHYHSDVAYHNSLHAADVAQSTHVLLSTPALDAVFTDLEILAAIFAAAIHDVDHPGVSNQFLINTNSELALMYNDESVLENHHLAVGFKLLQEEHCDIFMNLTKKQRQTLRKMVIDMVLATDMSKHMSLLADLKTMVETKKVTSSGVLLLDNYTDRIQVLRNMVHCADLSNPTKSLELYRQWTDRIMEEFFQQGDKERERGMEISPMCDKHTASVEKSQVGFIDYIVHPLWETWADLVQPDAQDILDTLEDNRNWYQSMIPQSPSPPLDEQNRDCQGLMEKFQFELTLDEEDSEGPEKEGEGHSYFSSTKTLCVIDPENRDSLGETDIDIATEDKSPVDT
# Lysosomal acid glucosylceramidase (Homo sapiens), sequence (P04062 whole entry, looked up): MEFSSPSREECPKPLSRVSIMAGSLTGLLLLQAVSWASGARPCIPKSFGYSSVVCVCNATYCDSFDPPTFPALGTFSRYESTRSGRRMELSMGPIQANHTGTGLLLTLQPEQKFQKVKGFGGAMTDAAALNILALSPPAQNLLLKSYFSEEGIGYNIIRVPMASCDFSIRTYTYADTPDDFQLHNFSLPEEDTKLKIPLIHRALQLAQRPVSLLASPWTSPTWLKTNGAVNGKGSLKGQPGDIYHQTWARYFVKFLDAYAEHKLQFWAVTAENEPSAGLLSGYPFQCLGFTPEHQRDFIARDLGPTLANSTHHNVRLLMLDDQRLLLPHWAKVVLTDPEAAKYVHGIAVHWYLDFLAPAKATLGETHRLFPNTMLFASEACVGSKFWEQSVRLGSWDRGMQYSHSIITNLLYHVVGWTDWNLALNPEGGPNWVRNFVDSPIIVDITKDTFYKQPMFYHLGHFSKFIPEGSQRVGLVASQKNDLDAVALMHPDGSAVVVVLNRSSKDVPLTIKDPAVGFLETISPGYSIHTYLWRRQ
# Cytochrome P450 1A2 (Homo sapiens), sequence (P05177 whole entry, looked up): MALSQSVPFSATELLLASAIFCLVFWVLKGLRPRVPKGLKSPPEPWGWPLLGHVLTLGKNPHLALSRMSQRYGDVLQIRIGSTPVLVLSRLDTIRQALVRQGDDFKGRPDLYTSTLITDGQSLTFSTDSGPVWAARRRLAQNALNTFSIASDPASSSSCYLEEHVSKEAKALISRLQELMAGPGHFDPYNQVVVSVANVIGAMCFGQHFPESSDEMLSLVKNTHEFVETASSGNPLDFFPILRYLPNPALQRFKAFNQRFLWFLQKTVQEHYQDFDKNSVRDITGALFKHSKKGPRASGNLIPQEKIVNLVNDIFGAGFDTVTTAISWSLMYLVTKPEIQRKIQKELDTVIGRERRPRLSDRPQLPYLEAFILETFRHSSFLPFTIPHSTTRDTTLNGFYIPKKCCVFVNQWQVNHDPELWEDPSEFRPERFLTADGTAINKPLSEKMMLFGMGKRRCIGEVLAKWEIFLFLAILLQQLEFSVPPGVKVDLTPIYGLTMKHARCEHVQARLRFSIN
SMILES,Potency [1],"activity change, negative = inhibition [2]",Potency [3],"activity change, negative = inhibition [4]","activity, negative = inhibition [5]",Potency [6],Potency [7],Potency [8],Potency [9],"activity change, negative = inhibition [3]"
Cn1c(=O)c2[nH]c(CCCCC(=O)O)nc2n(C)c1=O,> 11.4 µM,1.28%,0.794 µM (active),6.73%,1.27%,> 46 µM,> 9.22 µM,inactive,inactive,
NCS(=O)(=O)O,> 11.4 µM,-4.59%,,2.65%,-0.0948%,> 46 µM,> 9.22 µM,inactive,inactive,-5.6% [at 2.29 µM]
O=C(O)[C@@H]1CCN(Cc2oc(CO)cc(=O)c2O)C1,> 11.4 µM,6.76%,10 µM (active),-8.96%,16.1%,> 46 µM,> 9.22 µM,inactive,inactive,
Cn1c(N)c(N=Nc2ccc(S(N)(=O)=O)cc2)c(=O)n(C)c1=O,> 11.4 µM,12.7%,,16.4%,24.3%,> 46 µM,> 9.22 µM,inactive,inactive,-12.8% [at 2.29 µM]
Cc1[nH]c(N)nc(=S)c1CCC(=O)O,> 11.4 µM,-7.6%,inactive,1.85%,-3.94%,> 46 µM,> 9.22 µM,inactive,inactive,
O=C(O)C12CC3(C(=O)O)CC(C(=O)O)(CC(C(=O)O)(C1)C3=O)C2=O,> 11.4 µM,-2.38%,,6.84%,4.13%,> 46 µM,> 9.22 µM,inactive,inactive,-4.3% [at 2.29 µM]
Cc1cc2sc(C)[n+](CCCOS(=O)(=O)O)c2cc1C,> 11.4 µM,-5.1%,inactive,7.47%,1%,> 46 µM,> 9.22 µM,inactive,inactive,
CC(CCN)(CCN)[N+](=O)[O-],> 11.4 µM,10.4%,inactive,9.23%,5.23%,> 46 µM,> 9.22 µM,inactive,inactive,
CCC(=O)Nc1ncnc2ncn(C(=O)CC)c12,> 11.4 µM,8.41%,inactive,1.71%,1.38%,> 46 µM,> 9.22 µM,inactive,inactive,
COc1cc(NCCC(=O)O)c2ncccc2c1,> 11.4 µM,2.4%,inactive,2.69%,-1.17%,> 46 µM,> 9.22 µM,inactive,inactive,
O=C(O)c1nnsc1COCc1ccccc1,> 11.4 µM,6.35%,inactive,6.97%,12.4%,> 46 µM,> 9.22 µM,inactive,inactive,
CCON=C1C(C)(C)C(C)(C)C(C)(C)C1(C)C,> 11.4 µM,1.12%,inactive,6.28%,-3.9%,> 46 µM,> 9.22 µM,inactive,inactive,
Oc1c(CN2CCOCC2)ccc(CN2CCOCC2)c1O,> 11.4 µM,-1.19%,,13%,-3.77%,> 46 µM,> 9.22 µM,inactive,inactive,-11.9% [at 2.29 µM]
Cc1cc(N2CCN(C)CC2)n2nc(-c3ccc(Cl)cc3)nc2n1,> 11.4 µM,-1.96%,inactive,13.2%,4.28%,> 46 µM,> 9.22 µM,inactive,inactive,
Nc1nc2c(ncn2[C@@H]2C=C[C@@H](CO)C2)c(=O)[nH]1,> 11.4 µM,2.92%,inactive,10.3%,5.37%,> 46 µM,> 9.22 µM,inactive,inactive,
CN(C)CN1C(=O)S/C(=C2/C(=O)N(CN(C)C)c3ccccc32)C1=O,> 11.4 µM,-4.12%,0.794 µM (active),9.46%,-0.139%,> 46 µM,> 9.22 µM,inactive,inactive,
O=C(O)CC[C@]1(C(=O)O)CCC(=O)c2ccccc21,> 11.4 µM,11.8%,inactive,4.42%,2.44%,> 46 µM,> 9.22 µM,inactive,inactive,
C=CCSc1nc2ccccc2c(=O)n1Cc1ccco1,> 11.4 µM,-0.523%,0.0251 µM (active),2.6%,-8.01%,> 46 µM,> 9.22 µM,inactive,inactive,
O=C(O)Cc1cc(Cl)ccc1O,> 11.4 µM,-8.98%,inactive,-0.2%,20.2%,> 46 µM,> 9.22 µM,inactive,inactive,
O=C(O)CSc1ncccc1[N+](=O)[O-],> 11.4 µM,6.57%,inactive,2.05%,1.22%,> 46 µM,> 9.22 µM,inactive,inactive,
CN(C)CC(CN(C)C)c1ccccn1,> 11.4 µM,3.76%,inactive,10.8%,1.27%,> 46 µM,> 9.22 µM,inactive,inactive,
CC1=CC(=O)CC(C)(C)[C@]1(O)/C=C\C(C)=C\C(=O)O,> 11.4 µM,2.59%,inactive,-29.1%,2.83%,> 46 µM,> 9.22 µM,inactive,inactive,
O=C(Nc1nn[nH]n1)c1nc(-c2ccccc2)cc(=O)[nH]1,> 11.4 µM,2.85%,3.98 µM (active),0.574%,-4.08%,> 46 µM,> 9.22 µM,inactive,inactive,
NN(CC(=O)O)CC(=O)O,> 11.4 µM,-2.45%,inactive,-1.35%,-0.699%,> 46 µM,> 9.22 µM,inactive,inactive,
O=C(O)[C@@H]1[C@@H]2C[C@H]([C@@H](Br)[C@H]2N2C(=O)CCC2=O)[C@@H]1C(=O)O,> 11.4 µM,-1.32%,,10.6%,11.9%,> 46 µM,> 9.22 µM,inactive,inactive,-15.8% [at 2.29 µM]
N#CC[N+]1(Cc2ccccn2)CCCC1,> 11.4 µM,-12.2%,,0.385%,-1.41%,> 46 µM,> 9.22 µM,inactive,inactive,3.4% [at 2.29 µM]
O=C(O)c1cccc(OCCO)c1,> 11.4 µM,7.9%,inactive,-28.1%,13.6%,> 46 µM,> 9.22 µM,inactive,inactive,
Cc1cc2nc([C@H](C)C(=O)c3ccc(Cl)cc3)c(=O)[nH]c2cc1C,> 11.4 µM,-1.07%,0.501 µM (active),-5.22%,-18.7%,> 46 µM,> 9.22 µM,inactive,inactive,
Nc1nc(-c2cc(-c3cccc4ccccc34)nc(N)n2)cc(-c2cccc3ccccc23)n1,> 11.4 µM,-7.45%,,3.93%,-4.92%,> 46 µM,> 9.22 µM,inactive,inactive,-4.4% [at 2.29 µM]

# — PubChem BioAssay (NCATS)
